According to PubChem BioAssay:
Records with an inconclusive call do not appear. For part of these data: Measured potencies and affinities stand elsewhere. Calls of active or inactive are those of the source. Unless noted, no rule for the calls is given here.

What was measured:
[1] = antimalarial activity against Dd2 strain (AID 2302;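 active = growth inhibition above 50% at the single 2 µM test dose, taken to imply half-maximal potency below 2 µM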;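 also: 0% = DMSO untreated growth and 100% = chloroquine plus artemisinin killed control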); conditions: P. falciparum Dd2 in RBCs, LDH growth readout, 72 h; at 2 µM; stronger effect = higher value
[2] = human hepatoma cell viability loss – ATP luminescence, cytotoxicity control for P. falciparum antimalarial project, primary screen (AID 2303;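 active = inhibition above 50%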;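 also: 0% = DMSO wells and 100% = digitonin-killed cells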); conditions: HepG2 viability, 24-48 h, at 10 µM, stronger effect = higher value
[3] = target: L-lactate dehydrogenase (Plasmodium falciparum (isolate CDC / Honduras)) (UniProt Q27743); experiment: PfLDH activity inhibition – cell lysate, 3D7 strain, counter-screen for P. falciparum growth inhibition project (AID 2304);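 also: 0% = vehicle and 100% = reference inhibitor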; conditions: P. falciparum 3D7 crude extract, LDH APAD/NBT absorbance; at 2 µM; stronger effect = higher value
Sequence of L-lactate dehydrogenase (Plasmodium falciparum (isolate CDC / Honduras)) (Q27743 whole entry, looked up): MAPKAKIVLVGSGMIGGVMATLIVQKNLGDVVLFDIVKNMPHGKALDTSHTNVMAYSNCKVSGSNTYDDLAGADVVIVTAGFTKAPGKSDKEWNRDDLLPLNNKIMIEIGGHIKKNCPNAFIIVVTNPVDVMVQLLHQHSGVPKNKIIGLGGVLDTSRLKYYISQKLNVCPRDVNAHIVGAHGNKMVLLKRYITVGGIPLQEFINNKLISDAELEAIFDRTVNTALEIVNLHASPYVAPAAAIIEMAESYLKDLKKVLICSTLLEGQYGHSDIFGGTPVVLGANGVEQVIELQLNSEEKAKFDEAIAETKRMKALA

[4] = inhibition of 3D7 malaria parasite growth – strain 3D7 (AID 2306);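 also: 0% = DMSO wells and 100% = chloroquine plus artemisinin control wells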; conditions: P. falciparum 3D7 erythrocytic growth, LDH absorbance, 72 h; at 2 µM; stronger effect = higher value
[5] = target: Plasmodium falciparum protein kinase 6 (PK6, PF3D7_1337100) (UniProt Q8IDW1); experiment: PfPK6 kinase inhibitors, biochemical, TCAMS library (AID 1159586); conditions: recombinant PfPK6, Kinase-Glo ATP depletion luminescence
Sequence of Plasmodium falciparum protein kinase 6 (PK6, PF3D7_1337100) (Q8IDW1 1-305): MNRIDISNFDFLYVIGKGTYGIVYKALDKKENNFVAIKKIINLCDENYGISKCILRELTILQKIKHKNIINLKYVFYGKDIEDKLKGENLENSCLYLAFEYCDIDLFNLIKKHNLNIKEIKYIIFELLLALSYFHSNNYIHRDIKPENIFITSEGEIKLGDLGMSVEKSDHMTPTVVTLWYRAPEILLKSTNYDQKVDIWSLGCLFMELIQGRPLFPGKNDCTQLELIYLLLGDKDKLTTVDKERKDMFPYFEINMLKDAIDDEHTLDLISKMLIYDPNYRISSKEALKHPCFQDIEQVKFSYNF

[6] = target: Protein kinase 7 (PK7), Plasmodium falciparum 3D7 (PF3D7_0213400) (UniProt Q7YTF7); experiment: inhibition of Plasmodium PK7 catalytic activity – biochemical, TCAMS antimalarial set, Kinase-Glo luminescence (AID 1159587); conditions: recombinant PfPK7, Kinase-Glo ATP depletion luminescence
Sequence of Protein kinase 7 (PK7), Plasmodium falciparum 3D7 (PF3D7_0213400) (Q7YTF7 1-343): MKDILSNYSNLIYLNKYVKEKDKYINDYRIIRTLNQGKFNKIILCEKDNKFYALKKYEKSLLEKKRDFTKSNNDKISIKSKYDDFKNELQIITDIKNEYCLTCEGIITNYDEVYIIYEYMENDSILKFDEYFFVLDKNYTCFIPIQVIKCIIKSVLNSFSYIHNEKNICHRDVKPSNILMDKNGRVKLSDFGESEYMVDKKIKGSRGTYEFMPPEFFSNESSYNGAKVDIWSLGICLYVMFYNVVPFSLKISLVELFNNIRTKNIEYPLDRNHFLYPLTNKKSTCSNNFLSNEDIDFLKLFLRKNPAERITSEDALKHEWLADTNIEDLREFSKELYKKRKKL

[7] = target: Calcium-dependent protein kinase 4 (Plasmodium falciparum (isolate 3D7)) (UniProt Q8IBS5); experiment: PfCDPK4 kinase inhibitors, biochemical, TCAMS library (AID 1159588; cut-off not given, nearly all actives have IC50 up to about 0.91 µM); conditions: recombinant PfCDPK4, Kinase-Glo ATP depletion luminescence
Sequence of Calcium-dependent protein kinase 4 (Plasmodium falciparum (isolate 3D7)) (Q8IBS5 whole entry, looked up): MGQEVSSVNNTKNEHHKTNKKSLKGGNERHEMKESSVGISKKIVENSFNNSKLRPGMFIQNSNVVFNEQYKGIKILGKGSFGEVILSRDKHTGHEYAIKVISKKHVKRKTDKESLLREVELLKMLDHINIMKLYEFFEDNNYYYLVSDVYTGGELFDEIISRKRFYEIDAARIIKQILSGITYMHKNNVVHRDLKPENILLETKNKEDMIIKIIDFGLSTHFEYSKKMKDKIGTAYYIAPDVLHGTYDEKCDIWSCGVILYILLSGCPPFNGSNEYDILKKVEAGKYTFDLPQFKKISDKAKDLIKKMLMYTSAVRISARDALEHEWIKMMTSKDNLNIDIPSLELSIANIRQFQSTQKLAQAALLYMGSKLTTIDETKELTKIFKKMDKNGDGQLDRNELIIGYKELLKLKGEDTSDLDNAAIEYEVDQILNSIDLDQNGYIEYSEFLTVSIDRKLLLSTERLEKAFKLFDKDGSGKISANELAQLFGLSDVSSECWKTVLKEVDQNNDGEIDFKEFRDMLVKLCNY

[8] = system: Aerobactin synthetase IucA (Klebsiella pneumoniae); experiment: inhibition of K. pneumoniae IucA enzyme – biochemical, Tocris library, absorbance (AID 1345561); conditions: purified IucA enzyme assay, absorbance (OD) read-out; stronger effect = lower value;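 tested at 8 µM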;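 also: 100% = enzyme without compound and 0% = no enzyme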
[9] = viability loss in pontine glioma line – cell-based, SU-DIPG-XVII, MIPE5.0, CellTiter-Glo, qHTS, dose response (AID 1347060; cut-off not given, nearly all actives have AC50 up to about 26 µM;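 also: cells exposed to compound for 48 hours before viability readout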); conditions: CellTiter-Glo ATP luminescence
[10] = viability loss in pontine glioma line – cell-based, SU-DIPG-XIII, MIPE4.0, CellTiter-Glo, qHTS, dose response (AID 1347061; cut-off not given, nearly all actives have AC50 up to about 37 µM;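 also: cells exposed to compound for 48 hours before readout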); conditions: CellTiter-Glo ATP luminescence
[11] = viability loss in pontine glioma line – cell-based, JHH-DIPG-1, MIPE4.0, CellTiter-Glo, qHTS, dose response (AID 1347062; cut-off not given, nearly all actives have AC50 up to about 27 µM;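 also: cells exposed to compound for two days before readout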); conditions: JHH-DIPG-1 viability, CellTiter-Glo ATP luminescence
[12] = viability loss in pontine glioma line – cell-based, SU-DIPG-IV, MIPE4.0, CellTiter-Glo, qHTS, dose response (AID 1347063; cut-off not given, nearly all actives have AC50 up to about 30 µM;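 also: compound exposure lasted 48 hours before the viability readout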); conditions: CellTiter-Glo ATP luminescence
[13] = viability loss in pontine glioma line – cell-based, SU-DIPG-XIII, MIPE5.0, CellTiter-Glo, qHTS, dose response (AID 1347064; cut-off not given, nearly all actives have AC50 up to about 23 µM;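 also: cells exposed to compound for 48 hours before the viability read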); conditions: CellTiter-Glo ATP luminescence
[14] = viability loss in pontine glioma line – cell-based, SU-DIPG-XXV, MIPE5.0, CellTiter-Glo, qHTS, dose response (AID 1347065; cut-off not given, nearly all actives have AC50 up to about 26 µM;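 also: cells exposed to compound for 48 hours before ATP readout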); conditions: CellTiter-Glo ATP luminescence
[15] = growth inhibition of DIPG cells – cell-based, MIPE4.0 library, CellTiter-Glo luminescence, qHTS (AID 1347066; cut-off not given, nearly all actives have AC50 up to about 30 µM;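 also: cells exposed to compound for 48 hours before readout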); conditions: SU-DIPG-VI viability, CellTiter-Glo ATP luminescence
[16] = JHH-DIPG-1 glioma cell viability, MIPE5.0 library, CellTiter-Glo luminescence, qHTS (AID 1347067; cut-off not given, nearly all actives have AC50 up to about 26 µM;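 also: cells exposed to compound for 48 hours before readout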); conditions: JHH-DIPG-1 glioma viability, CellTiter-Glo ATP luminescence
[17] = growth inhibition of DIPG cells – cell-based, MIPE5.0 library, qHTS (AID 1347068; cut-off not given, nearly all actives have IC50 up to about 30 µM); conditions: SU-DIPG-XXV viability
[18] = viability loss with induced miR-34 in A549 – imaging, A549 dox-inducible miR-34, nuclei and caspase counts, primary screen (AID 1347080;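 active = compounds whose cell count with miR-34 switched on is under 0.7 times the count with it off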); conditions: A549 miR-34 inducible, Hoechst nuclei count, 48 h
[19] = compounds altering HSF1 focus formation in cells – imaging, Selleck Cancer Library (AID 1347162; in the data active = plate-normalised HSF1 focus index below about 0.46); conditions: human cells, HSF1 nuclear foci imaging, at 10 µM; SSMD: measured here: HSF1 foci SSMD mean; cell count: measured here: cell number; plate-normalised HSF1 focus index: stronger effect = lower value
[20] = galactose survival enhancers in mitochondrial complex I cybrids – cell-based, galactose medium, ATP luminescence, primary screen (AID 1645843;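 active = z-score of at least 1.8 in each of two replicates, scored against plate mean and spread of sample wells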;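 also: positive z means more ATP and so rescue of galactose-driven cybrid death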); conditions: complex I mutant cybrid cells, 72 h, stronger effect = higher value

Oc1cccc(-c2cnc3ccc(NCc4ccc(F)cc4)nn23)c1
inactive: inhibition [2] -5% | inhibition [3] 2% | outcome [5] | outcome [6] | outcome [7]
active: growth inhibition [1] 66% | growth inhibition [4] 91%

COc1cccc(CNCC(C)(C)c2nc(-c3ccc(Cl)c(O)c3)c(-c3ccncc3)[nH]2)c1
active: growth inhibition [1] 98% | inhibition [2] 74% | growth inhibition [4] 101%
inactive: inhibition [3] -9% | outcome [5] | outcome [6] | outcome [7]

CCn1c(-c2nonc2N)nc2c(-c3cccc(Cl)c3)ncc(OCCCNCc3cnc(C)nc3N)c21
active: growth inhibition [4] 93%
inactive: growth inhibition [1] 48% | inhibition [2] 21% | inhibition [3] 3% | outcome [5] | outcome [6]

NC(=O)c1ccccc1Nc1nc(Nc2ccn[nH]2)ncc1Cl
active: growth inhibition [1] 93% | inhibition [2] 67% | growth inhibition [4] 96%
inactive: inhibition [3] -4% | outcome [5] | outcome [6] | outcome [7]

NS(=O)(=O)c1cccc(Nc2nc(N[C@@H]3CCNC3)nc3cc[nH]c(=O)c23)c1
inactive: inhibition [2] 7% | inhibition [3] 0% | outcome [5] | outcome [6]
active: growth inhibition [1] 98% | growth inhibition [4] 99%

CCn1c(-c2nonc2N)nc2c(-c3cccc(NC(=O)Nc4ccc(C(F)(F)F)cc4)c3)ncc(OCCCN)c21
active: growth inhibition [1] 63% | growth inhibition [4] 94%
inactive: inhibition [2] 36% | inhibition [3] 6% | outcome [5] | outcome [6]

CS(=O)(=O)CCNCc1cccc(-c2ccc3c(Nc4ccc(Oc5cccnc5)cc4)ccnc3c2)c1
active: growth inhibition [1] 99% | growth inhibition [4] 101%
inactive: inhibition [2] 27% | inhibition [3] 4% | outcome [5] | outcome [6] | outcome [7]

O=C(Nc1cccc(-c2nn3ncccc3c2-c2ccnc(Nc3ccccc3)n2)c1)c1c(F)cccc1F
inactive: inhibition [3] 0% | outcome [5] | outcome [6]
active: growth inhibition [1] 96% | inhibition [2] 51% | growth inhibition [4] 98%

CC(C)(CN)c1cc(-c2ccc(Cl)c(O)c2)c(-c2ccncc2)o1
inactive: inhibition [2] 44% | inhibition [3] 7% | outcome [5] | outcome [6]
active: growth inhibition [1] 97% | growth inhibition [4] 92%

COc1ccc2nc(-c3cc(-c4ccc(NC(C)=O)cc4)cnc3N)[nH]c2c1
active: growth inhibition [1] 73% | inhibition [2] 55% | growth inhibition [4] 93%
inactive: inhibition [3] -1% | outcome [5] | outcome [6] | outcome [7]

NCC1(c2nc(-c3ccc(Cl)c(O)c3)c(-c3ccncc3)[nH]2)CCCCC1
active: growth inhibition [1] 98% | growth inhibition [4] 98%
inactive: inhibition [2] 48% | inhibition [3] -2% | outcome [5] | outcome [6] | outcome [7]

CCn1c(-c2nonc2N)nc2c(-c3cccc(NC(=O)Nc4cccc(Cl)c4)c3)ncc(OCCCN)c21
inactive: inhibition [2] 9% | inhibition [3] -1% | outcome [5] | outcome [6]
active: growth inhibition [1] 78% | growth inhibition [4] 91%

Cc1[nH]c(/C=C2\C(=O)Nc3ccc(S(=O)(=O)Cc4c(Cl)cccc4Cl)cc32)c(C)c1C(=O)N1CCC[C@@H]1CN1CCCC1
0.661: SSMD [19]
7510: cell count [19]
inactive: inhibition [2] 33% | inhibition [3] -1% | outcome [5] | outcome [6] | remaining activity [8] 123% | outcome [10] | outcome [17] | fold change ([18]; stronger effect = lower value, cell number ratio, induced over uninduced) 1.1 | plate-normalised HSF1 focus index [19] 1.05 | z-score [20] -0.7
active: growth inhibition [1] 92% | growth inhibition [4] 85% | AC50 [9] 9.34 µM | AC50 [11] 26.4 µM | AC50 [12] 23.5 µM | AC50 [13] 9.34 µM | AC50 [14] 8.33 µM | AC50 [15] 8.33 µM | AC50 [16] 5.9 µM
1.29: fold change ([18]; measured here: relative caspase fold change +Dox/-Dox)
5410: cell count ([18]; measured here: total cells without miR-34 induction)
5950: cell count ([18]; measured here: total cells with miR-34 induction, stronger effect = lower value)

CCCN1CCN(CCNC(=O)c2cccc(Nc3nccc(Nc4ccc(Oc5ccccc5)cc4)n3)c2)CC1
active: growth inhibition [1] 96% | inhibition [2] 56% | growth inhibition [4] 99%
inactive: inhibition [3] -7% | outcome [5] | outcome [6] | outcome [7]

CCn1c(-c2nonc2N)nc2c(-c3cccc(NC(=O)Nc4ccc(C#N)cc4)c3)ncc(OCCCN)c21
inactive: inhibition [2] 1% | inhibition [3] 0% | outcome [5] | outcome [6]
active: growth inhibition [1] 80% | growth inhibition [4] 85%

Oc1cccc(Nc2ccnc3cc(-c4nccs4)ccc23)c1
active: growth inhibition [4] 98%
inactive: inhibition [2] -10% | inhibition [3] -7% | outcome [5] | outcome [6] | outcome [7]

COc1cc(-c2nc(C(C)(C)CN)[nH]c2-c2ccncc2)ccc1Br
active: growth inhibition [1] 95% | growth inhibition [4] 97%
inactive: inhibition [2] 17% | inhibition [3] 1% | outcome [5] | outcome [6] | outcome [7]

CN(C)CCNCc1cccc(-c2ccc3c(Nc4ccc(Oc5ccccn5)cc4)ccnc3c2)c1
active: growth inhibition [1] 100% | growth inhibition [4] 99%
inactive: inhibition [2] 27% | inhibition [3] 2% | outcome [5] | outcome [6] | outcome [7]
